Compound activity (PubChem)
HPGD inh: blocks human HPGD enzyme activity; 150,000 tested, 4.3% active; AID 894; Potency, µM, for the others: at the highest dose activity change, negative = inhibition, actives largely listed as inhibitors; purified HPGD, NADH fluorescence kinetic, PGE2 substrate; also: potency is read from the fitted curve at half-maximal effect
Target sequence (P15428 whole entry, looked up): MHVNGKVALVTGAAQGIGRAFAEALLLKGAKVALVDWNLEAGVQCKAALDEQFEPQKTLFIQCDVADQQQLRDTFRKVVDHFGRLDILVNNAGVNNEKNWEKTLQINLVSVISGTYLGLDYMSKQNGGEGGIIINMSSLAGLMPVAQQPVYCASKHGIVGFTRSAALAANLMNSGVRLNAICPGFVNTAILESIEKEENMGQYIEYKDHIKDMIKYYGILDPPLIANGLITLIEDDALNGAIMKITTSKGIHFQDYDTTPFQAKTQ
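NADH formation kinetics: reaction with 30 uM PGE2 and 1 mM NAD+ (final), 20 nM enzyme, Tris-HCl pH 8 with Tween 20, after 15 min compound preincubation at room temperature. Fluorescence change, last versus first of five reads.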
IMPase Li inh: membrane-permeable IMPase blocker, potentiated with lithium; 210,000 tested, 0.35% active; CHO-M1 cells, IP1 TR-FRET (IP-One), carbachol + lithium; Potency, µM (series often up to 59.4 µM), inactives show top-dose activity, negative = IMPase inhibition, actives largely listed as inhibitors; AID 1457; active = well fitted curve in the direction sought with a large enough effect; inconclusive = small, poorly fitted or top-dose-only effect, or another doubt; inactive = no such curve, though single readings can be large; an effect the other way counts as inactive or inconclusive;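 also: IP1 builds up when IMPase is blocked and the TR-FRET signal falls; potency is read from the fitted curve at half-maximal effect; plate controls were basal vehicle for no effect and high inhibitor control for full effect; nearly all actives have a fitted effect of over 50% in size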
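Readout is a homogeneous TR-FRET IP1 immunoassay (Ex 320, Em 665 and 620), where raised cytosolic IP1 lowers signal. Cells were CHO-M1 treated 30 min at 37C with test compounds plus a little lithium; AC50 values came from Hill-equation fitting.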
NPSR antag: neuropeptide S receptor (human) antagonism, cAMP; AID 1461; Potency, µM (doses to about 38.3 µM), for the others: at the top dose activity change, negative = inhibition, actives largely listed as inhibitors; CHO-NPSR cells, cAMP TR-FRET, antagonist mode; 220,000 tested, 1% active; active = well fitted curve in the direction sought with a large enough effect; inconclusive = small, poorly fitted or top-dose-only effect, or another doubt; inactive = no such curve, though single readings can be large; an effect the other way counts as inactive or inconclusive; also: potency is read from the fitted curve at half-maximal effect; nearly all actives have a fitted effect of over 50% in size
PNC inhibitor: perinucleolar compartment assembly inhibition; PC3M PTB-GFP, PNC prevalence imaging, 16 h; stronger effect = lower value; activity change (PNC), negative = inhibition, % at 10 µM; 140,000 tested, 3.1% active; AID 2417;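 active = readout at or below -70, meaning at least 70% loss of cells showing the perinucleolar compartment, a nuclear body marking cancer cells; inconclusive = readout between -30 and a set limit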;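 also: plate controls were DMSO wells for no effect and camptothecin positive control wells for full effect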
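Compounds are pinned in duplicate onto adhered PC3M cells stably expressing GFP-tagged PTB and incubated 16 h at 37 C. Cells are then fixed, nuclei stained with Hoechst, and PNC-positive cells counted.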
IMPase cell inh: cell-permeable inhibitors of inositol monophosphatase (IMPase) | P97697 | CHO-M1 cells, IP1 accumulation, HTRF TR-FRET ratio | inhibition (IP1 accumulation), % at 46.1 µM | 120,000 tested, under 10 active | AID 901; active = well fitted curve in the direction sought with a large enough effect in the signal ratio, not every such curve was filed as active; inconclusive = small, poorly fitted or top-dose-only effect, or a change in a side signal; inactive = no such curve, though single readings can be large or run the other way; the % refers to the signal ratio;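 also: cells stimulated with carbachol in lithium chloride buffer; plate controls were DMSO basal wells for no effect and reference inhibitor wells for full effect; higher means more IMPase inhibition seen as more IP1 and lower FRET ratio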
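The IP-One HTRF competitive assay in carbachol-stimulated CHO-M1 cells quantifies cellular IP1. Compounds spanned up to 46 uM final, and activity is expressed as AC50 from concentration-response fits of the ratio and donor data.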
ALDH1A1 block: inhibitors of human aldehyde dehydrogenase 1A1; 220,000 tested, 7.3% active; Purified ALDH1A1, NADH fluorescence, propionaldehyde substrate; Potency, µM (series often up to 75.3 µM), for the others: at the top dose activity, negative = inhibition, hits mostly inhibitors; P00352;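 also: potency is read from the fitted curve at half-maximal effect; plate controls were no enzyme wells and a reference inhibitor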
Target sequence (P00352 whole entry, looked up): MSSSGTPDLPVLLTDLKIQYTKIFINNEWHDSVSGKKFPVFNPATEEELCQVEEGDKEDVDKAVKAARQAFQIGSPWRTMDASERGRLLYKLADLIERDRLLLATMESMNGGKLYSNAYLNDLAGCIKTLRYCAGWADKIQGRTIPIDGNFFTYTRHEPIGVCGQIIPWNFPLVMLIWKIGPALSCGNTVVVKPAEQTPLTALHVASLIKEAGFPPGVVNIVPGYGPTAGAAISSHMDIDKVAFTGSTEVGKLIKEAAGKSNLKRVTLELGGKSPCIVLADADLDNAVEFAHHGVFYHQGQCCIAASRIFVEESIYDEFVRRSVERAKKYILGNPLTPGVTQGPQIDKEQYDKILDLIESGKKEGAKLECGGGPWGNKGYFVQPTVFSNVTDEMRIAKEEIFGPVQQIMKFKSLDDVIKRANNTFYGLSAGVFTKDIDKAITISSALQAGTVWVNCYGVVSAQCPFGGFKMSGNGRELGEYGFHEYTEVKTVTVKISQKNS
Active calls of the source: *; [ ] = dose if it differs, or a comment. Shown are actives, neighbours in structure and some others; about 11% of the full set was active somewhere. Unless noted, calls follow the shape of the dose curve; as a rule, active = well fitted inhibition curve with a large enough effect (not every such curve was filed as active); inconclusive = small, poorly fitted or top-dose-only effect, or another doubt; inactive = no such curve, though single readings can be large or run the other way. Unless noted, % is scaled to controls: 0 for no effect and ±100 for the full control effect.

Screening COc1ccccc1NS(=O)(=O)c1cccc(NC(=O)Nc2cccc(Cl)c2)c1 returned HPGD inh -21.1%, IMPase Li inh -15.2%, NPSR antag inconclusive, PNC inhibitor -85.8* and ALDH1A1 block 0.7%.
For CCOC(=O)c1cnc2ccc(C)cc2c1OCc1cc(F)cc(F)c1 the results were HPGD inh -20.6%, IMPase Li inh 63.0%[38.3 µM], NPSR antag -10.7%[46.1 µM], PNC inhibitor 5.4, IMPase cell inh 11.2 and ALDH1A1 block 14.1µM*.
Screening O=C(Cc1cccs1)NCc1cccs1 returned HPGD inh 15.8µM*, IMPase Li inh 8.7%[38.3 µM], NPSR antag 12.1%[46.1 µM], PNC inhibitor inconclusive, IMPase cell inh -15.2 and ALDH1A1 block inconclusive.
`COc1ccc(C)cc1-n1nnnc1SCC(=O)N1CCC(C(=O)Nc2nccs2)CC1` gave HPGD inh -15.1%, IMPase Li inh 3.1%[38.3 µM], NPSR antag inconclusive, PNC inhibitor inconclusive, IMPase cell inh 1.3 and ALDH1A1 block 7.94µM*.
For CC1SC(c2cccc(Cl)c2)NC1=O (stereo not given) the results were HPGD inh inconclusive, IMPase Li inh 13.2%[38.3 µM], NPSR antag -0.1%[46.1 µM], PNC inhibitor -10.3, IMPase cell inh inconclusive and ALDH1A1 block 11.2µM*.
Screening CC(C)(C)C(=O)CNS(=O)(=O)c1ccc(S(=O)(=O)NC2CCCC2)cc1 returned HPGD inh -1.7%, IMPase Li inh -0.6%, NPSR antag -7.2%[46.1 µM], PNC inhibitor -82.4*, IMPase cell inh -5.3 and ALDH1A1 block inconclusive.
`CCOC(=O)c1[nH]c(C)c(C(=O)NC2CCCCCC2)c1C` gave HPGD inh -1.5%, IMPase Li inh 5.7%, NPSR antag -2.6%, PNC inhibitor 8.6, IMPase cell inh -12.9 and ALDH1A1 block -3.1%.
N#C/C(=C\c1ccc(C#N)cc1)C(=O)N1CCCC1 was read as IMPase Li inh 5.9%, NPSR antag 1.8% and ALDH1A1 block 7.94µM*.
Screening COC(=O)C1CCN(C(=O)COc2cc3sc(C)nc3c3sccc23)CC1 returned HPGD inh -1.6%, IMPase Li inh 37.6%[38.3 µM], NPSR antag -16.0%[46.1 µM], PNC inhibitor 73.7, IMPase cell inh 1.1 and ALDH1A1 block 11.2µM*.
Screening CN(C)Cc1ccccc1-c1nccc(N(C)Cc2ccco2)n1 returned IMPase Li inh 15.2% and ALDH1A1 block -8.4%.
For CC(C)(O)P(C)(=O)c1ccccc1 (stereo not given) the results were HPGD inh -6.2%, IMPase Li inh 21.0%[38.3 µM], NPSR antag -8.1%[46.1 µM], PNC inhibitor -3.3, IMPase cell inh -9.5 and ALDH1A1 block 5.4%.
`CC(C)n1c(=O)[nH]c2ccccc21` gave HPGD inh -10.1%, IMPase Li inh -9.1%[38.3 µM], NPSR antag -11.0%[46.1 µM], PNC inhibitor -7.8, IMPase cell inh 3.4 and ALDH1A1 block 12.0%.
For COc1ccc(C2=NN(C(=O)c3cccs3)C(c3ccccc3O)C2)cc1 (stereo not given) the results were IMPase Li inh 12.9%, NPSR antag 10µM* and ALDH1A1 block inconclusive.
CCOC(=O)c1[nH]c(C)c(C(=O)NCc2ccccn2)c1C was read as HPGD inh -7.5%, IMPase Li inh 0.5%, NPSR antag -7.0%[46.1 µM], PNC inhibitor -100.0*, IMPase cell inh -3.2 and ALDH1A1 block -0.2%.
For Cc1cccc2nc(COc3ccc(-c4ccccc4)cc3)cn12 the results were IMPase Li inh 6.8%, NPSR antag 39.7% and ALDH1A1 block 6.0%.
Screening N#CC1=C(N)C(C#N)(C#N)C(c2ccncc2)C2CN(C(=O)OCc3ccccc3)CC=C12 (stereo not given) returned HPGD inh -8.9%, IMPase Li inh 18.6%, NPSR antag 3.98µM*, PNC inhibitor -118.9*, IMPase cell inh inconclusive and ALDH1A1 block inconclusive.
For COC(=O)c1c(NC(=O)c2ccccc2C(=O)O)sc2c1CCCC2 the results were IMPase cell inh -4.6.
`O=C1CN(/N=C\c2ccc([N+](=O)[O-])o2)C(=O)N1` gave HPGD inh -19.7%, IMPase Li inh 4.2%, IMPase cell inh 2.6[20.6 µM] and ALDH1A1 block -13.9%[20.9 µM].
For Cc1ccc(-c2cc(C(=O)N/N=C/c3ccco3)[nH]n2)cc1 the results were HPGD inh -9.4%, IMPase Li inh 15.0%[38.3 µM], NPSR antag -19.1%[46.1 µM], PNC inhibitor -0.3, IMPase cell inh 5.9 and ALDH1A1 block -1.6%.
C/C(=C\C(=O)c1ccccc1)Nc1ccc(Br)c(Cl)c1 was read as HPGD inh inconclusive, IMPase Li inh 1.5%[38.3 µM], NPSR antag -14.6%[46.1 µM], PNC inhibitor 37.8, IMPase cell inh 5.9 and ALDH1A1 block 6.0%.
Screening c1cnc2c(c1)ncc1cscc12 returned HPGD inh -11.7%, IMPase Li inh -4.8%, NPSR antag 12.3%, PNC inhibitor 2.7 and ALDH1A1 block -10.9%.
`COCCNC(=S)c1ccc(Br)cc1` gave IMPase Li inh 7.2%, NPSR antag 11.2% and ALDH1A1 block 8.91µM*.
Screening CCOC(=O)c1cc(NC(=O)N2CCOCC2)c(C)nc1C returned HPGD inh 1.3%, IMPase Li inh 23.1%[38.3 µM], NPSR antag -0.7%[46.1 µM], PNC inhibitor -7.7, IMPase cell inh -5.8 and ALDH1A1 block 5.5%.
`CCOC(=O)C1=C(CSc2nc(C)cc(C)c2C#N)OC(N)=C(C#N)C1c1cccs1` (stereo not given) gave HPGD inh -18.8%, IMPase Li inh 0.9%[38.3 µM], NPSR antag -10.7%[46.1 µM], PNC inhibitor inconclusive, IMPase cell inh 3.0 and ALDH1A1 block 14.1µM*.
`Cc1ccc(NC(=O)COC(=O)CCc2c[nH]c(=O)[nH]2)cc1` gave HPGD inh -19.4%, IMPase Li inh 15.9%[38.3 µM], NPSR antag -3.5%[46.1 µM], PNC inhibitor 2.6, IMPase cell inh -5.7 and ALDH1A1 block -11.5%.
CCn1ncc([N+](=O)[O-])c1C(=O)Nc1ccc(C(=O)N2CCCCC2)cc1 was read as HPGD inh 2.24µM*, IMPase Li inh -1.2%, NPSR antag 7.2%, PNC inhibitor 14.5 and ALDH1A1 block inconclusive.
`C[C@@H](NCc1cc(Br)cc2[nH]c(=O)c(=O)[nH]c12)P(=O)(O)O` gave HPGD inh -3.3%, IMPase Li inh -8.1%, IMPase cell inh -16.5 and ALDH1A1 block 0.9%.
`Cc1cccc(Nc2nc(Nc3cccc(C)c3)nc(N3CCOCC3)n2)c1` gave IMPase cell inh -2.1.
